Results on 8 compounds are retold here after PubChem BioAssay.

Activity calls are given as the source filed them.

The target of one assay is Albumin (Bos taurus) (UniProt P02769). Nature of the assay: bovine serum albumin binders on microarray, profiling panel, artefact control for SMM control protein annotation, biochemical, small-molecule microarray, Alexa647 label, 635/667 nm fluorescence (AID 1118).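 Further: score merges 667 nm emission intensity and signal-to-noise per printed compound spot.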 As to conditions: BSA-A647 binding, fluorescence 635 nm, higher = more signal.
Albumin (Bos taurus), sequence (P02769 whole entry, looked up): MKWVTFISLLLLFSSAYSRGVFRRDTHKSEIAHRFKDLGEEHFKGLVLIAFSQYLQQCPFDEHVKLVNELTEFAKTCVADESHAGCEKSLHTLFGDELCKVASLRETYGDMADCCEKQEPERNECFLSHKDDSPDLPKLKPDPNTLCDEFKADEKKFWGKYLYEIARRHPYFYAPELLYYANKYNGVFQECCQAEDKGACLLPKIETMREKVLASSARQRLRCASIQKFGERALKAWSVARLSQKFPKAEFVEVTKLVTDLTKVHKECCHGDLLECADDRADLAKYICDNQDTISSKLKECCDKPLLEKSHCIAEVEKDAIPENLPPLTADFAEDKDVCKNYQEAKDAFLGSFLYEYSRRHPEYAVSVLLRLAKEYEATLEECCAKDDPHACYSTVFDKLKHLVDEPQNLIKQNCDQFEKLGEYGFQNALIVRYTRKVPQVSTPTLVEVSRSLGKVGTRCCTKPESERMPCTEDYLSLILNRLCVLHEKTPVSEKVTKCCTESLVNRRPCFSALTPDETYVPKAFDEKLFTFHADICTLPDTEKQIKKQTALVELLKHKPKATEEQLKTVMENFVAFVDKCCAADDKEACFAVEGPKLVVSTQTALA
Assay [1] is described as follows: small-molecule microarray binders of probe aXIP, primary screen, biochemical, NeuroSMM set, 635/667 nm fluorescence (AID 1119).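 Further: probe is the protein aXip251-270 applied at 1 µg/mL to compound-printed slides; binding of probe to printed compounds measured as 667 nm fluorescence plus signal to noise.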 As to conditions: higher = more signal, called active from +8 up or from −8 down.
Assay [2] is described as follows: small-molecule binders of probe aNOTCH3, primary screen, biochemical, small-molecule microarray, 635/667 nm fluorescence (AID 1120).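 Further: probe is a biotin-tagged antibody raised against NOTCH3 rather than NOTCH3 protein; score merges spot fluorescence near 667 nm with spot signal to noise.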 As to conditions: higher = more signal.
Assay [3] can be described thus: small-molecule binders of probe aNOTCH2, primary screen, biochemical, small-molecule microarray, 635/667 nm fluorescence (AID 1121).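 Further: score merges feature fluorescence read at 667 nm with its signal to noise.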 As to conditions: higher = more signal.
The target of assay [4] is Carbonic anhydrase 2 (Homo sapiens) (UniProt P00918). Nature of the assay: CAII small-molecule binders, profiling panel, biochemical, small-molecule microarray, Alexa647-labelled CAII (AID 1122). As to conditions: CAII-A647 binding fluorescence, higher = more signal.
The nature of assay [5]: COS7 lysate on small-molecule microarray, probe aHis, 635 nm (AID 1123).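 Further: z-score combines 667nm fluorescence intensity with signal-to-noise per printed compound spot.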 As to conditions: COS7 cell lysate, fluorescence, higher = more signal.
Assay [6] in a line: compound binding in COS7 lysate, probe aLAP1, primary screen, cell lysate, small-molecule microarray (AID 1124).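 Further: lysate comes from COS7 cells expressing LAP1 and is applied at 0.3 µg/mL; score merges spot fluorescence near 667 nm with signal-to-noise over triplicate slides.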 As to conditions: probe aLAP1, fluorescence, higher = more signal.
The subject of the next assay is Sam68 (KHDRBS1). Nature of the assay: Sam68 small-molecule binders, primary screen, biochemical, small-molecule microarray, 635 nm fluorescence (AID 1125).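 Further: score merges 667 nm channel intensity with signal to noise over triplicate slides.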 As to conditions: small-molecule microarray binding, higher = more signal.
Assay [7] concerns Chordin-like protein 2 (CHRDL2). The experiment in a line: CHRDL2 small-molecule binders, primary screen, biochemical, small-molecule microarray, 635 nm fluorescence (AID 1126).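 Further: printed compound slides probed with Chrdl2 protein at 4 µg/mL for 1 h at 4 C; score merges 667 nm emission intensity with signal to noise over three replicate slides.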 As to conditions: small-molecule microarray binding, fluorescence 635 nm; higher = more signal.
For assay [8], the target named is Concanavalin-A (Canavalia ensiformis) (UniProt P02866). Nature of the assay: ConA small-molecule binders, primary screen, artefact control for SMM control protein annotation, biochemical, small-molecule microarray, Alexa647 label, 635 nm (AID 1127).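 Further: z combines 667 nm emission intensity with signal-to-noise across three replicate slides.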 As to conditions: ConA-A647 binding fluorescence, higher = more signal.
Concanavalin-A (Canavalia ensiformis), sequence (P02866 whole entry, looked up): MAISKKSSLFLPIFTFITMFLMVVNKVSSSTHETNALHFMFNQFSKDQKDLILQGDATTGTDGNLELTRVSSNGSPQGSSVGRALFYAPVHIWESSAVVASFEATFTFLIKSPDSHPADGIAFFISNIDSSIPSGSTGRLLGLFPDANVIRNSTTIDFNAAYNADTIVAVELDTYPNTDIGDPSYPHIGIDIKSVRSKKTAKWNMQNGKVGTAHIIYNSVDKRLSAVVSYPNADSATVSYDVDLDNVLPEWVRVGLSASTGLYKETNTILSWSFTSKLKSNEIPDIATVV
Assay [9] can be described thus: anti-His antibody binders, primary screen, artefact control for SMM control protein annotation, biochemical, small-molecule microarray, 635 nm fluorescence (AID 1128).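 Further: score merges feature fluorescence with signal-to-noise for each printed compound spot.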 As to conditions: anti-His Alexa647 antibody binding, higher = more signal.
In assay [10] the test system is Human papillomavirus type 1a E7 protein (residues 1-88). Nature of the assay: HPV1a E7 small-molecule binders, primary screen, biochemical, small-molecule microarray, residues 1-88, 635 nm (AID 1129). As to conditions: small-molecule microarray binding, fluorescence 635 nm; higher = more signal.
For assay [11], the target named is Focal adhesion kinase 1 (Homo sapiens) (UniProt Q05397). The experiment in a line: small-molecule microarray binders of FAK, primary screen, biochemical, 635/667 nm fluorescence, BSA, DTT (AID 1130).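 Further: composite of spot emission at 667 nm and signal to noise over triplicate slides.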 As to conditions: PTK2 binding, 635 nm fluorescence, higher = more signal.
Focal adhesion kinase 1 (Homo sapiens), sequence (Q05397 whole entry, looked up): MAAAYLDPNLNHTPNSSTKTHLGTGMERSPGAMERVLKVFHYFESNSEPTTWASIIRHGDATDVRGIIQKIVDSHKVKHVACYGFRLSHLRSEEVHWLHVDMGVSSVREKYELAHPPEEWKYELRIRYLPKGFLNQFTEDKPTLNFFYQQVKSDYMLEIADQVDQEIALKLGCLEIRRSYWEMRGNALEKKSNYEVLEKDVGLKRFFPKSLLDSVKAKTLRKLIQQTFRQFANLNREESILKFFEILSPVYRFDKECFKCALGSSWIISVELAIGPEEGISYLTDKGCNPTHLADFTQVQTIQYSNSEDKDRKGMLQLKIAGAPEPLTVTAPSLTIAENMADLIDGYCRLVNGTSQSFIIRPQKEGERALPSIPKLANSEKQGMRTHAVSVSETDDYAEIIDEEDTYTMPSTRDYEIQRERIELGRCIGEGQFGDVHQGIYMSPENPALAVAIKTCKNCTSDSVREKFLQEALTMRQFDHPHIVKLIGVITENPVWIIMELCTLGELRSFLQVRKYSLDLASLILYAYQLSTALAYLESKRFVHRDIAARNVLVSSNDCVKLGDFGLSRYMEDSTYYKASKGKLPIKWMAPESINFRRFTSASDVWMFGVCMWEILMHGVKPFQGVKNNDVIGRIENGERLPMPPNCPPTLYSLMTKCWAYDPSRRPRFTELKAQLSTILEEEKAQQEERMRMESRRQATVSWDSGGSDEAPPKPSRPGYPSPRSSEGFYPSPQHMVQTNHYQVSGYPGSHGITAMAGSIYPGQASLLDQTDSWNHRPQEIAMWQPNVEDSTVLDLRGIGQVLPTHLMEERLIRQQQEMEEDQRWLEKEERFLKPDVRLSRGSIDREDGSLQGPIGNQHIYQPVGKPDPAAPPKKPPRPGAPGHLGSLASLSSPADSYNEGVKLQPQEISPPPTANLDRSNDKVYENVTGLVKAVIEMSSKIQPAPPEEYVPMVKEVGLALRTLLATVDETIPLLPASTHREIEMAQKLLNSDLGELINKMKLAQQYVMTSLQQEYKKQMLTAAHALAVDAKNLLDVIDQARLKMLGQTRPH
Assay [12] has as its system Fibrinogen (Alexa647-labelled). The experiment in a line: fibrinogen binders on compound microarrays, profiling panel, artefact control for SMM control-protein annotation, biochemical, small-molecule microarray, 635/667 nm fluorescence (AID 1131).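 Further: z-score merges 667 nm fluorescence with per-spot signal-to-noise over triplicate slides.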 As to conditions: fibrinogen-A647 binding fluorescence, higher = more signal.
In assay [13] the target is Follistatin (Homo sapiens) (UniProt P19883). Nature of the assay: follistatin binders on small-molecule microarrays, primary screen, biochemical, small-molecule microarray, 635/667 nm fluorescence (AID 1132). As to conditions: FST binding, 635 nm fluorescence, higher = more signal.
Follistatin (Homo sapiens), sequence (P19883 whole entry, looked up): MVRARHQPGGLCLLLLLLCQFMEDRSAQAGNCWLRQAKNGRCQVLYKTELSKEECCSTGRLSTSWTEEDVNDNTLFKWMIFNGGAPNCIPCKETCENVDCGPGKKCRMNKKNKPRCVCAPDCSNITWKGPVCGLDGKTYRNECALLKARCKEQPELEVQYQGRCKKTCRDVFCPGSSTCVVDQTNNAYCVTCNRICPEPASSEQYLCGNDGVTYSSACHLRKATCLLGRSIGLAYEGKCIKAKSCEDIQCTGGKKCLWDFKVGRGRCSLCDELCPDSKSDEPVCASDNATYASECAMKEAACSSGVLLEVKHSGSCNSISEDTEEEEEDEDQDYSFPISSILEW
The target of assay [14] is Fibroblast growth factor 2 (Homo sapiens) (UniProt P09038). The experiment in a line: FGF2 binders on small-molecule microarrays, primary screen, biochemical, small-molecule microarray, 635/667 nm fluorescence (AID 1133). As to conditions: small-molecule microarray binding, FGF2, fluorescence 635/667; higher = more signal.
Fibroblast growth factor 2 (Homo sapiens), sequence (P09038 whole entry, looked up): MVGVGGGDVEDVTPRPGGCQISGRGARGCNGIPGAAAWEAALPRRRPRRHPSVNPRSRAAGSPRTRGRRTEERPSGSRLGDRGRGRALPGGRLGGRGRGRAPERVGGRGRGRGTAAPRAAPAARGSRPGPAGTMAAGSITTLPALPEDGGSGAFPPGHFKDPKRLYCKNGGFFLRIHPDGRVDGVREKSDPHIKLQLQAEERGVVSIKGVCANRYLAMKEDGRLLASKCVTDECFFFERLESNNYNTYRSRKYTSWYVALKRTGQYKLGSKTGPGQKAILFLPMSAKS
The nature of assay [15]: mitochondrial membrane potential change in A549 cells, profiling panel, cell-based, JC-1 fluorescence, basal, 24 h, 100 nL (AID 1138).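 Further: A549 lung adenocarcinoma cells under basal conditions with no added stimulus; test concentration not given here.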 As to conditions: higher = more signal.
The subject of the next assay is Lefty1. The experiment in a line: Lefty1 binders on small-molecule microarrays, primary screen, biochemical, small-molecule microarray, 635/667 nm fluorescence (AID 1139). As to conditions: small-molecule microarray binding, fluorescence 635/667; higher = more signal.
For assay [16], the system named is wheat germ agglutinin (Triticum aestivum), Alexa647-labelled. The experiment in a line: wheat germ agglutinin binders on compound microarrays, profiling panel, artefact control for SMM control-protein annotation, biochemical, small-molecule microarray, 635/667 nm fluorescence (AID 1140).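 Further: score merges 667 nm feature emission with signal to noise over triplicate slides.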 As to conditions: WGA-A647 binding, 635 nm fluorescence, higher = more signal.

For assay [17], the target named is Luciferin 4-monooxygenase (Photinus pyralis) (UniProt P08659). The experiment in a line: firefly luciferase enzyme inhibitors, primary screen, biochemical, luminescence, purified enzyme, 2006 set (AID 1141).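 Further: cell-free assay with purified firefly luciferase at 100 ng per well in PBS; test concentration not given here.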 As to conditions: SteadyGlo luminescence, 30 min, higher = more signal, called active from +8 up or from −8 down.
Luciferin 4-monooxygenase (Photinus pyralis), sequence (P08659 whole entry, looked up): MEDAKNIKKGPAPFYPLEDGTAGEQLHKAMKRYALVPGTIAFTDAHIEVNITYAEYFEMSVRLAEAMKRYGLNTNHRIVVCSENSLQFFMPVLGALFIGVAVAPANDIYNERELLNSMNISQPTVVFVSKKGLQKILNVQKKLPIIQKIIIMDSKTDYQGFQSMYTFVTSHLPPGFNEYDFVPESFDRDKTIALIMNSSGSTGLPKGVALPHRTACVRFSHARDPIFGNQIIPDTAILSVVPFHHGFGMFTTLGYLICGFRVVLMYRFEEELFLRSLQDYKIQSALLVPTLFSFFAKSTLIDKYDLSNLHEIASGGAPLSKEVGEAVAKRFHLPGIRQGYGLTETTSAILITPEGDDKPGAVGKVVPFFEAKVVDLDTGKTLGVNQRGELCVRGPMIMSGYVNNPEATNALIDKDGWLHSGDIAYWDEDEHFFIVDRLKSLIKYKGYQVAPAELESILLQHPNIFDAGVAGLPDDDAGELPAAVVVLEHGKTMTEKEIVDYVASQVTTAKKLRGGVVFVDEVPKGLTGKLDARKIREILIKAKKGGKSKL

For `COCCOC(=O)N1C(=O)[C@@]2(c3cc(C#CC4(O)CCCCCC4)ccc31)[C@H](c1ccc(O)cc1)N1[C@H](c3ccccc3)[C@H](c3ccccc3)OC(=O)[C@H]1[C@@H]2C(=O)N1CCN(c2ncccn2)CC1`, the composite z-score with Albumin (Bos taurus) was 0.521; in assay [2], 0.0562; in assay [3], -0.12; in assay [4] it was 0.437; in assay [5] it was 1.29; in assay [6] it was 0.46. Moreover, the composite z-score with Sam68 (KHDRBS1) is 1.29; in [7] it was -0.163; in [8], 1.12; in assay [9], 0.388; in assay [10], 1.17; in assay [11], 0.839. Further, the composite z-score in assay [12] was found to be 0.576; in assay [13], 1.06; in [14], 1.32; in the assay with Lefty1 it was 0.497; in assay [16], 0.417. The composite Z-score in [1] was 0.883 (inactive). The z-score was -0.976 in [15] and -0.47 (inactive) in [17].
For `COc1cc(NN2C(C(O)c3cc(OC)c(OC)c(OC)c3)C=CC3C(=O)N(C)C(=O)C32)cc(OC)c1OC` (stereo not given), the composite z-score with Albumin (Bos taurus) is 1.03; in [2], 0.499; in [3], -0.0028; in assay [4] it was 0.67; in assay [5], 2.77; in [6] it was 0.0495. The composite z-score in the assay with Sam68 (KHDRBS1) is 1.23; in [7] it was 0.0976; in assay [8], 0.894; in [9] it was 0.661; in assay [10] it was 1.07; in assay [11], 0.368. The composite z-score in assay [12] is 0.169; in assay [13], 0.67; in assay [14] it was 0.0023; with Lefty1, 0.289; in assay [16], 0.694. In assay [1], the composite Z-score was 0.328 (inactive). Also, the z-score in assay [15] was 1.38; in assay [17], 0.229 (inactive).
Turning to `CC(C)C(O)C1C=CC2C(=O)N(c3ccccc3)C(=O)C2N1Nc1ccccc1` (stereo not given), the composite z-score with Albumin (Bos taurus) was 0.938; in assay [2], 0.228; in assay [3] it was -0.131; in assay [4], 0.698; in [5], 3.02; in assay [6], 0.281. The composite z-score with Sam68 (KHDRBS1) was 1.31; in assay [7], -0.235; in assay [8], 0.966; in [9], 0.331; in assay [10], 1.29; in assay [11], 0.463. Moreover, the composite z-score was 1.05 in assay [12]; 0.986 in [13]; -0.11 in [14]; 0.63 with Lefty1; 1.14 in [16]. Moreover, in assay [1], the composite Z-score is -0.221 (inactive). Moreover, the z-score was 0.0126 in assay [15] and 0.172 (inactive) in assay [17].
On to `Cc1ccc(S[C@]2(C(=O)NCC(F)(F)F)CC(=O)N(Cc3cc(C(F)(F)F)cc(C(F)(F)F)c3)[C@@H]2c2ccc(CO)cc2I)cc1`, for which the composite z-score is 0.803 with Albumin (Bos taurus); -0.291 in assay [2]; -0.164 in [3]; 0.14 in assay [4]; 0.869 in assay [5]; -0.0008 in [6]. Further, the composite z-score is -1.47 in the assay with Sam68 (KHDRBS1); -1.54 in assay [7]; -0.41 in assay [8]; 0.214 in assay [9]; -0.698 in [10]; -0.301 in [11]. Also, the composite z-score is -0.994 in [12]; -0.887 in assay [13]; -0.91 in assay [14]; -0.708 in the assay on Lefty1; -0.314 in [16]. For the same compound, the composite Z-score in assay [1] is 0.439 (inactive). The z-score in [15] was -1.01; in assay [17], 1.5 (inactive).
For the compound `C=CCNC(=O)[C@@H]1[C@H]2C(=O)O[C@H](c3ccccc3)[C@H](c3ccccc3)N2[C@H](c2ccccc2OCCO)[C@@]12C(=O)Nc1ccc(C#CCCO)cc12`, the composite z-score is -0.162 in the assay with Albumin (Bos taurus); -0.0302 in assay [2]; -0.147 in assay [3]; 0.675 in [4]; 0.71 in assay [5]; 0.452 in assay [6]. The composite z-score with Sam68 (KHDRBS1) was 0.826; in assay [7], 1.13; in [8] it was 1.15; in [9], 0.169; in [10], 0.723; in [11] it was 0.415. Also, the composite z-score amounted to 0.862 in [12]; 1.43 in assay [13]; 1.62 in [14]; 1.32 in the assay with Lefty1; 0.5 in assay [16]. In addition, the composite Z-score in [1] was -0.433 (inactive). For the same compound, the z-score was 0.861 in assay [15] and 0.467 (inactive) in assay [17].
As to `COCCOC(=O)N1C(=O)[C@@]2(c3cc(C#CCCO)ccc31)[C@H](C(=O)Nc1nc3ccccc3s1)[C@H]1C(=O)O[C@H](c3ccccc3)[C@H](c3ccccc3)N1[C@@H]2c1ccc(O)cc1`, the composite z-score was -0.767 in the assay with Albumin (Bos taurus); 0.177 in assay [2]; 0.0687 in [3]; 0.473 in assay [4]; 2.08 in assay [5]; 0.799 in [6]. The composite z-score was 1.31 with Sam68 (KHDRBS1); 0.791 in [7]; 1.17 in [8]; 2.54 in assay [9]; 1.24 in assay [10]; 0.978 in [11]. Also, the composite z-score in assay [12] came to 0.919; in assay [13], 1.38; in assay [14] it was 1.28; with Lefty1, 1.05; in assay [16], 0.777. In addition, the composite Z-score in assay [1] was 0.326 (inactive). Further, the values for the z-score in assay [15] and in [17] were -0.137 and 0.57 (inactive), respectively.
On to `O=C1O[C@H](c2ccccc2)[C@H](c2ccccc2)N2[C@H]1[C@@H](C(=O)O)[C@]1(C(=O)Nc3ccc(C#CCCO)cc31)[C@H]2c1ccccc1OCCO`, for which the composite z-score in the assay with Albumin (Bos taurus) was 0.713; in assay [2], -0.19; in assay [3] it was -0.124; in assay [4] it was 0.729; in assay [5] it was 0.676; in assay [6], 0.681. Further, the composite z-score with Sam68 (KHDRBS1) was 0.794; in assay [7] it was -0.579; in [8], 0.991; in assay [9], 0.84; in assay [10], 0.0764; in assay [11] it was 0.0281. Further, the composite z-score in [12] was 0.289; in [13] it was 0.622; in [14], -0.0212; in the assay on Lefty1 it was 0.404; in assay [16], 0.842. Also, in [1], the composite Z-score is -0.308 (inactive). Moreover, the z-score in [15] is -0.689; in [17] it was -0.747 (inactive).
`C=CCNC(=O)[C@@H]1[C@H]2C(=O)O[C@H](c3ccccc3)[C@H](c3ccccc3)N2[C@H](c2ccc(OCCO)cc2)[C@@]12C(=O)N(C(=O)OCCOC)c1ccc(C#Cc3ccc(OC)cc3)cc12`: the composite z-score with Albumin (Bos taurus) was 0.645; in assay [2], 0.182; in [3], -0.151; in assay [4], 0.402; in assay [5], 1.39; in assay [6], 0.78. In addition, the composite z-score in the assay with Sam68 (KHDRBS1) stood at 1.3; in assay [7], 0.151; in assay [8] it was 1.14; in [9], 0.81; in [10] it was 1.16; in assay [11], 0.066. The composite z-score in assay [12] came to 0.785; in [13], 1.27; in assay [14], 0.93; with Lefty1 it was 0.901; in assay [16], 0.939. Further, the composite Z-score in assay [1] is -0.116 (inactive). The z-score in assay [15] was -1.41; in assay [17], -0.728 (inactive).
